Common to all, as to assay: NCI-60 one-dose screen, 48 h (100 = growth as untreated, 0 = no growth, -100 = all killed)
Conditions in all cases: 10 µM unless noted

Test [1] deals with DU-145 prostate.
The test system of test [2] is K-562 leukemia.
Test [3] has as its system MALME-3M melanoma.
In test [4] the test system is MDA-MB-231 breast.
For test [5], the system named is SF-268 CNS.
For test [6], the system named is SF-295 CNS.
Test [7] deals with SF-539 CNS.
Test [8] has as its system UACC-257 melanoma.
In test [9] the test system is HCT-15 colon.
Test [10] relates to HT29 colon.
The test system of test [11] is SNB-75 CNS.
The subject of test [12] is SNB-19 CNS.
The subject of test [13] is U251 CNS.
The subject of test [14] is PC-3 prostate.
The subject of test [15] is SK-MEL-5 melanoma.
The subject of test [16] is UACC-62 melanoma.
For test [17], the system named is LOX IMVI melanoma.
In test [18] the test system is SK-MEL-28 melanoma.

This is part of a sample that, as a whole, favours compounds with a hit. Of some 83,000 tested, about 20% had one in any assay.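 For each line, cells grew in 96-well plates with the test compound present at a single concentration for 48 hours.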 Unmarked numbers belong to inactive results. The source made the active and inactive calls. The calls were made as follows: active = growth percent below 10; inactive = the rest.

With `Cc1nc(Nc2ccc(N)cc2)c2ccccc2n1`, the growth in [1] is 117%; in test [2], 74.5%; in test [3], 97.6%; in [4], 93.9%; in test [5], 106%; in test [6] it was 95.8%. Besides, the growth in test [7] is 96%; in [8], 104%; in test [9], 89.4%; in test [10], 88.9%; in test [11], 103%; in test [12], 97.7%. Further, the growth was 99.1% in test [13]; 91% in test [14]; 91.9% in [15]; 98.5% in [16]; 90.7% in test [17]; 114% in test [18].

Regarding `COc1ccc(-c2c(N)n[nH]c2-c2ccccc2O)cc1OC`, the growth in test [1] was 116%; in test [2], 87.2%; in [3], 62.8%; in test [4] it was 78.7%; in test [5], 100%; in test [6] it was 101%. Moreover, the growth was 86.5% in [7]; 100% in [8]; 115% in test [9]; 112% in [10]; 92.2% in test [11]; 89.1% in test [12]. Moreover, the growth in test [13] was 99.6%; in test [14] it was 82.7%; in test [15], 87.8%; in test [16], 99%; in [17], 96.6%; in test [18], 103%.

As to `COc1ccc(/C(C)=C(\c2ccc(Cl)cc2)c2ccc(OCCN(C)C)cc2)cc1F`, the growth in test [1] was 79.5%; in test [2], 3.97% (active); in test [3] it was 19.2%; in [4] it was 71.3%; in test [5], 74.5%; in test [6], 42.5%. Moreover, the growth in test [7] was 55.2%; in [8], 5.92% (active); in test [9], 16.4%; in test [10], 8.32% (active); in test [11] it was 75.4%; in test [12] it was 80%. Moreover, the growth in test [13] was 46%; in test [14], 51.2%; in test [15], 55%; in test [16] it was 42.3%; in [17], -44.6% (active); in [18] it was 30.9%.

On to `Cc1nc(Nc2ccc(NC(=S)Nc3ccccc3)cc2)c2ccccc2n1`, for which the growth in [1] was 125%; in [2], 78.5%; in test [3] it was 99.5%; in test [4], 97.6%; in test [5], 111%; in [6], 99.5%. The growth in [7] was 100%; in [8] it was 101%; in test [9], 101%; in test [10] it was 107%; in [11], 104%; in test [12] it was 105%. Further, the growth in test [13] was 101%; in [14], 99.2%; in [16] it was 95.1%; in test [17], 97.9%; in test [18] it was 108%.

Turning to `C=C1C(=O)O[C@H]2[C@H]1CC/C(COC(=O)/C=C\C(=O)NCc1ccc(Cn3c(=O)sn(CCCI)c3=O)cc1)=C\CC[C@@]1(C)O[C@@H]21`, the growth in test [1] was -90.4% (active); in test [2], -10.1% (active); in test [3] it was -94.2% (active); in test [4], -83.3% (active); in test [5], -81.7% (active); in [6] it was 58%. The growth in [7] was -98.7% (active); in test [8] it was -53.7% (active); in test [9] it was -38% (active); in test [10], -30.1% (active); in test [11], -63.9% (active); in test [12], 1.92% (active). Further, the growth was -72% (active) in test [13]; -70.6% (active) in [14]; -98.2% (active) in test [16]; -83.2% (active) in test [17]; -94.7% (active) in test [18].

As to `COc1ccc(-n2sc(=O)n(Cc3ccc(COC(=O)C(C)c4ccc(CC(C)C)cc4)cc3)c2=O)cc1` (stereo unspecified), the growth in test [1] was 43.9%; in test [2] it was -11.6% (active); in [3], -49.4% (active); in [4] it was 62.4%; in test [5] it was 71.9%; in test [6], 97.2%. Moreover, the growth was 26.8% in test [7]; 54.9% in test [8]; 36.3% in [9]; 22% in [10]; 46.7% in test [11]; 80.5% in test [12]. In addition, the growth in test [13] was 75.3%; in test [14], 61.7%; in test [16] it was 55.2%; in test [17] it was -75.9% (active); in test [18] it was 52.8%.

Take `CN(C)CCn1cc(-c2ccc3c(Nc4ccc(CC(=O)Nc5cccc(F)c5)cc4)ncnc3c2)cn1`: the growth in test [1] was -95.8% [30 µM] (active); in test [2] it was -29.2% [30 µM] (active); in test [3] it was -92% [30 µM] (active); in [4] it was -85.7% [30 µM] (active); in test [5], -61.7% [30 µM] (active); in test [6] it was -79.8% [30 µM] (active). For the same compound, the growth in test [7] is -94.2% [30 µM] (active); in test [8], -59.7% [30 µM] (active); in test [9], 22.1% [30 µM]; in [10], -40.7% [30 µM] (active); in test [11], -87% [30 µM] (active); in test [12], -60% [30 µM] (active). Further, the growth in [13] was -52.4% [30 µM] (active); in test [14], -25.2% [30 µM] (active); in test [16], -81.6% [30 µM] (active); in test [17], -50.2% [30 µM] (active); in test [18], -89.6% [30 µM] (active).

Turning to `COc1ccc(/C(C)=C(\c2ccc(Cl)cc2)c2ccc(OCCCN(C)C)cc2)cc1F`, the growth is 73.5% in [1]; -0.587% (active) in [2]; 17.2% in [3]; 73.7% in test [4]; 81.8% in [5]; 53.5% in test [6]. Besides, the growth is 44.9% in test [7]; 17.1% in [8]; 7.7% (active) in [9]; 3.41% (active) in [10]; 70.6% in test [11]; 67% in test [12]. Moreover, the growth in [13] is 38.5%; in test [14], 59.2%; in test [15] it was 84.1%; in test [16] it was 45.7%; in [18], 37.8%.

Take `O=C1c2ccccc2C(=O)c2cc(Cn3cc[n+](Cc4ccc5ccccc5c4)c3)ccc21`: the growth is 115% in test [1]; 32.5% in [2]; 66.5% in [3]; 81.4% in test [4]; 72.5% in test [5]; 94.9% in test [6]. The growth in test [7] was 84.1%; in [8] it was 56.1%; in [9], 98.1%; in test [10] it was 73.1%; in test [11], 62.8%; in test [12] it was 79.5%. For the same compound, the growth in test [13] was 85.8%; in [14], 38.8%; in test [15] it was 68.3%; in test [16] it was 61.1%; in test [18] it was 94.5%.

The values above are taken from PubChem BioAssay (NCI).
